Beta cell apopt – blocks beta cell apoptosis. INS-1E cytokine-induced death, ATP luminescence, 48 h; percent of positive-control rescue, neutral wells zero. 300,000 tested, 0.8% active. protection from apoptosis, % (concentration not given with the values);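 active means Every replicate reaches about 75%, or at least half do and their mean reaches it too, limit read from the data; inconclusive means At least half of replicates reach the limit but their mean does not; inactive means Under half of replicates reach the limit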;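 further: higher means more ATP so stronger rescue from cytokine killing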
Mdm2 MdmX PPI – inhibitors of human Mdm2/MdmX interaction; inhibition, % at 8 µM; SaOS-2 split-luciferase Mdm2/MdmX complementation, luminescence; O15151+Q00987; 330,000 tested, 3% active;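 active means inhibition of at least 50% at 8 µM in the primary screen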
Calb FLC – affects C. albicans growth with fluconazole. C. albicans CaCi-2 (fluconazole-resistant clinical isolate) + fluconazole, Alamar Blue growth, 48 h. growth inhibition, % (no concentration beside the values). 300,000 tested, 0.57% active. AID 1979;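 active means growth inhibition above about 58% in most replicates, limit read from the data, passing the limit was not always enough; inconclusive means exactly half the replicates above a set limit; inactive means most replicates below a set limit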;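 further: all wells also contain fluconazole at 8 µg/ml as a sub-toxic cotreatment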
CSC inhib – blocks cancer stem cells | cancer stem cell-like cells viability, luminescence | inhibition, % at 7.5 µM | 300,000 tested, 1.1% active | AID 2717; in the data active means inhibition above about 75%; inconclusive means no clear call, values can overlap the other calls; tested in HMLE shEcad cells
MPTP inh – blocks calcium-induced mitochondrial swelling | inhibition, % at 10 µM | 360,000 tested, 1.4% active | isolated mouse mitochondria, Ca2+ swelling absorbance, 30 min;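 active means inhibition of 50% or more, scaled per plate between neutral and stimulator controls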
MPTP counter – mitochondrial membrane potential, counter-screen | shares compounds with MPTP inh | isolated mitochondria, Rhodamine 123 fluorescence | inhibition, % at 10 µM | 5,000 tested, 78% active; in the data active means inhibition above about 22%
MPTP swell DR – MPTP inhibition, dose response swelling confirmation; 780 tested, 58% active; shares compounds with MPTP inh; AID 651561; IC50, µM; isolated mitochondria swelling, absorbance; in the data active means IC50 below about 20 µM
MPTP counter DR – MPTP inhibitor counter-screen activity, dose response; shares compounds with MPTP inh; isolated mitochondria counterscreen, fluorescence read-out; IC50, µM; 780 tested, 49% active; AID 651564; in the data active means IC50 below about 80 µM
A number is an active result; i = inactive; ? = inconclusive; nt = not tested or not shown. Compounds with a hit are over-represented: about 4.8% of the library has one in this group of screens.

SMILES	Beta cell apopt	Mdm2 MdmX PPI	Calb FLC	CSC inhib	MPTP inh	MPTP counter	others
COc1ccccc1CNC(=O)COC(=O)c1cc(=O)[nH]c2ccccc12	i	i	nt	nt	i	nt
CC(=O)c1cccc(NS(=O)(=O)c2ccc(N/C=C/C(=O)c3ccc(F)cc3)cc2)c1	111.8	i	i	i	108.1	94.4
Cc1ccc(NS(=O)(=O)c2cc([N+](=O)[O-])ccc2NNC(=S)Nc2cccc(Cl)c2)c(C)c1	i	nt	i	100	86	i
COCCCNCCCCOc1ccc(Br)cc1C	i	i	i	i	63.3	i	MPTP swell DR=8.65;MPTP counter DR=i
CCOC(=O)C1=C(CC)Nc2ccccc2N=C1NC(=O)c1oc2ccccc2c1C	i	i	i	i	i	nt
O=C(Nc1ccc([N+](=O)[O-])cc1)NN1CCCCCC1	nt	nt	nt	nt	102	87
COC(=O)[C@H](NC(=O)c1cc([C@@H](NC(=O)OC(C)(C)C)C(C)C)sc1N)C(C)C	nt	nt	nt	nt	i	nt
Cc1cccc(C)c1NC(=O)C[N+](C)(C)CC(O)COc1cccc2ccccc12 (stereo not given)	i	i	i	i	81.1	i	MPTP swell DR=3.27;MPTP counter DR=50.5
O=C(Nc1ccc2cn[nH]c2c1)c1c(Cl)cccc1Cl	nt	i	i	i	i	nt
O=C(NCc1csc(-c2cccs2)n1)Nc1cccc(Cl)c1	i	i	i	i	76.2	81.8
Cc1sc(NC(=S)NC(=O)c2ccccc2)c(C#N)c1C	i	i	i	i	70	84
CCc1ccc(NC(=O)COC(=O)C2(c3ccc(Cl)cc3)CCCC2)cc1	i	i	i	i	65.1	75.2
COC(=O)c1ccc(NC(=S)NC2CCCCC2)cc1	i	i	i	i	90.1	79.5
CCOC(=O)N1CCC(Nc2c(Nc3cccc(CC)c3)c(=O)c2=O)CC1	i	i	i	i	89	72
C/C(=N\NS(=O)(=O)c1ccc(C(C)(C)C)cc1)c1ccccc1	i	i	i	i	i	nt
O=C(Nc1cccc(Cl)c1)Nc1ccc2c(c1)C(=O)OC2	i	i	i	i	80	85
Cc1nn(C)c(Nc2ccc(Br)cc2)c1Br	i	i	i	i	89	76
CCn1c(-c2ccc(C(C)(C)C)cc2)n[nH]c1=S	i	i	i	i	69.4	i	MPTP swell DR=17.6;MPTP counter DR=26.3
COc1ccc(-c2nc(-c3ccccc3)c(-c3cc([N+](=O)[O-])ccc3C)[nH]2)cc1O	i	i	i	i	i	nt
c1ccc(-c2nc(-c3ccccn3)no2)cc1	i	i	i	i	i	nt
O=C(CSc1nc(Nc2ccccc2)nc(N2CCOCC2)n1)Nc1ccc([N+](=O)[O-])cc1	i	i	i	i	74.2	69.6
O=C(Nc1ccc(Cl)cc1)Nc1ccc(N2CCOCC2)cc1	i	i	i	i	69.2	57.3
N#Cc1c(-c2ccccc2)nc(-c2ccccc2)nc1N1CCOCC1	i	i	i	i	i	nt
S=C(Nc1ccc(Br)cc1)NC1CCCCC1	nt	i	i	nt	97.2	99.1
Cc1cc(NC(=O)Nc2ccc(Cl)c(Cl)c2)no1	i	i	i	i	82.3	93.9
SMILES	Beta cell apopt	Mdm2 MdmX PPI	Calb FLC	CSC inhib	MPTP inh	MPTP counter	others
Clc1ccc(CONc2ncnc3nonc23)c(Cl)c1	i	i	76.0	i	56.0	95.8
Cc1cc(N2CCN(C(C(=O)NC3CCCC3)C(C)(C)C)CC2)c2ccccc2n1 (stereo not given)	nt	nt	nt	nt	i	nt
Cc1ccc(S(=O)(=O)N2C[C@@H](C)[C@]3(C2)[C@H](O)[C@H](OC(=O)NCc2ccccc2F)C[C@H]2C(=O)N(c4ccccc4)C(=O)[C@H]23)cc1	nt	nt	nt	nt	i	nt
COC(=O)c1sc2nc(-c3ccccc3)nc(N3CCN(C)CC3)c2c1C	nt	nt	i	nt	76	i	MPTP swell DR=9.8;MPTP counter DR=i
O=C(Nc1ccc(F)c(Cl)c1)c1cc(C2CCCCN2C(=O)c2ccccc2)on1 (stereo not given)	nt	nt	nt	nt	i	nt
CCC(=O)N1CCC1(C)C(=O)Nc1cccc2c1CCCC2 (stereo not given)	nt	nt	nt	nt	i	nt
CCCCn1c(N)c(N(CC(C)C)C(=O)c2c(-c3ccccc3)noc2C)c(=O)[nH]c1=O	i	i	nt	nt	i	nt
COc1ccc2c(c1)c(C(C)=O)c(C)n2CCc1ccccc1	i	i	i	i	67	76
CN(Cc1ccc2ccccc2c1)C(=O)c1ccc(C(F)(F)F)cc1	i	i	i	i	i	nt
CNNC(=S)Nc1cccc(C(F)(F)F)c1	i	i	i	i	i	nt
Nc1sccc1C(=O)NC1CC1	nt	nt	nt	nt	i	nt
O=C1c2ccccc2C(Nc2cccc(C(F)(F)F)c2)N1Cc1ccco1 (stereo not given)	i	i	nt	i	63.2	32.7
O=c1[nH]c(=O)c2cc3ccccc3nc2[nH]1	nt	nt	nt	nt	i	nt
C/C(=N\NC(=O)C(=O)Nc1ccc(C)c(Cl)c1)c1ccncc1	i	i	i	i	55.4	i	MPTP swell DR=1.53;MPTP counter DR=<2.5
CC(C)Cc1csc(NC(=O)c2ccc(Cl)cc2)c1C(=O)O	i	i	i	i	90	88
O=[N+]([O-])c1ccc2[nH]c(=S)sc2c1	nt	nt	nt	nt	57.4	76.9
CC(=O)c1c(C)[nH]c(C(=O)Nc2nc(-c3ccccc3)c(C)s2)c1C	i	i	i	i	79	55
N#Cc1ccc(NC(=O)NN2CCCCCC2)cc1	nt	nt	nt	nt	102	87
Cn1ccnc1/C(=N\NC(=O)c1ccccc1)c1cccc([N+](=O)[O-])c1	i	i	?	i	i	nt
Cc1ccc(C(=O)N/C(=C\c2ccc(-c3ccccc3[N+](=O)[O-])o2)C(=O)NCCCN(C)C)cc1	i	i	i	i	i	nt
CC(=O)N1CCN(c2ccc(NC(=S)NC(=O)COc3ccc(C(C)(C)C)cc3)cc2)CC1	i	i	i	i	88	88
COc1ccccc1NS(=O)(=O)c1cc(NC(=O)c2sccc2C)ccc1N1CCOCC1	i	i	i	i	i	nt
CC(C)(C)CC(C)(C)NC(=S)Nc1ccc(S(=O)(=O)N2CCOCC2)cc1	i	i	i	i	100	78
CCOc1ccc(Cl)cc1-c1cc(C(=O)Nc2cc(OC)c(OC)c(OC)c2)[nH]n1	nt	nt	nt	nt	i	nt
Cc1ccc(/C([O-])=C(/C(=S)Nc2ccc(SC(F)F)cc2)[n+]2ccccc2)cc1[N+](=O)[O-]	i	i	?	i	64	80
O=C(O)CSc1nnc(-c2ccc3c(c2)OCO3)o1	i	i	i	i	i	nt
O=c1c2ccccc2sn1-c1cccc(Cl)c1	nt	nt	nt	nt	i	nt
